Assay outcomes: PubChem, National Center for Advancing Translational Sciences (NCATS)
WRN helicase inh: blocks human WRN helicase. Q14191. WRN helicase unwinding, fluorescent forked duplex, kinetic. Potency, µM (series often up to 114 µM), for inactives: at the top dose activity change, negative = inhibition, hits mostly inhibitors. actives 0.46% (n = 360,000); further: potency means the concentration at half of the fitted maximal effect; on the % scale 0 is the no-effect control and ±100 the full control effect; nearly all actives have a fitted effect of over 55% in size
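WRN at 20 nM final preincubated with compound 15 min at room temperature; reaction started with 100 nM fluorophore/quencher forked duplex oligonucleotide and 2 mM ATP final. Unwinding followed kinetically by red fluorescence (ex 525, em 598 nm).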
Pol iota inh: blocks human DNA polymerase iota activity | Pol iota fluorescent replication assay, 10 min | Potency, µM (highest dose often 115 µM), without a hit: at the top dose activity, negative = inhibition, actives largely listed as inhibitors | actives 1% (n = 390,000); further: potency means the concentration at half of the fitted maximal effect
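Fluorescent replication assay read twice, at 0 min and 10 min after adding 50 nM (final) substrate. Enzyme (10 nM) and compounds were first incubated 15 min at room temperature; enzyme-free buffer wells were negative controls.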
Pol kappa inh-1: blocks human DNA polymerase kappa activity; Q9UBT6; purified Pol kappa, fluorescent DNA synthesis assay, 10 min; Potency, µM (highest dose often 107 µM), for inactives: at the top dose activity, negative = inhibition, actives largely listed as inhibitors; actives 0.53% (n = 400,000); AID 588579; further: potency means the concentration at half of the fitted maximal effect; on the % scale 0 is the no-effect control and ±100 the full control effect
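Activity was followed as the change in fluorescence between reads at 0 and 10 min after starting the reaction with 50 nM substrate. Beforehand, 10 nM polymerase had been preincubated with compound for 15 min at room temperature.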
POLB inh: DNA polymerase beta (human) inhibition. P06746. Pol beta primer extension/strand displacement, fluorescence kinetic. Potency, µM (series often up to 114 µM), without a hit: top-dose activity change, negative = inhibition, actives largely listed as inhibitors. actives 1.3% (n = 340,000). AID 485314; further: potency means the concentration at half of the fitted maximal effect; on the % scale 0 is the no-effect control and ±100 the full control effect
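Reaction started by 50 nM substrate onto compound-treated Pol beta (10 nM, 15 min preincubation, room temperature); plates read at 0 min and 10 min. Normalized concentration-effect data fitted by four-parameter Hill equation.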
Pol eta inh-1: inhibitors of human DNA polymerase eta. recombinant Pol eta, fluorescent DNA replication assay. Potency, µM (highest dose often 114 µM), without a hit: top-dose activity change, negative = inhibition, hits mostly inhibitors. actives 1.2% (n = 390,000). AID 588591; further: potency means the concentration at half of the fitted maximal effect; on the % scale 0 is the no-effect control and ±100 the full control effect
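Fluorescent replication assay: 50 nM final substrate added after a 15 min room-temperature compound preincubation with 10 nM enzyme. Signal taken at 0 min and again at 10 min.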
L3MBTL1 inh: L3MBTL1 (human) inhibition. Q9Y468. AlphaScreen L3MBTL1–H3K9me1 peptide binding. Potency, µM (doses to about 57.1 µM), for inactives: at the top dose activity, negative = inhibition, most hits filed as inhibitors. actives 0.66% (n = 230,000); further: potency means the concentration at half of the fitted maximal effect; on the % scale 0 is the no-effect control and ±100 the full control effect; nearly all actives have a fitted effect of over 60% in size
Target sequence (Q9Y468 whole entry, looked up): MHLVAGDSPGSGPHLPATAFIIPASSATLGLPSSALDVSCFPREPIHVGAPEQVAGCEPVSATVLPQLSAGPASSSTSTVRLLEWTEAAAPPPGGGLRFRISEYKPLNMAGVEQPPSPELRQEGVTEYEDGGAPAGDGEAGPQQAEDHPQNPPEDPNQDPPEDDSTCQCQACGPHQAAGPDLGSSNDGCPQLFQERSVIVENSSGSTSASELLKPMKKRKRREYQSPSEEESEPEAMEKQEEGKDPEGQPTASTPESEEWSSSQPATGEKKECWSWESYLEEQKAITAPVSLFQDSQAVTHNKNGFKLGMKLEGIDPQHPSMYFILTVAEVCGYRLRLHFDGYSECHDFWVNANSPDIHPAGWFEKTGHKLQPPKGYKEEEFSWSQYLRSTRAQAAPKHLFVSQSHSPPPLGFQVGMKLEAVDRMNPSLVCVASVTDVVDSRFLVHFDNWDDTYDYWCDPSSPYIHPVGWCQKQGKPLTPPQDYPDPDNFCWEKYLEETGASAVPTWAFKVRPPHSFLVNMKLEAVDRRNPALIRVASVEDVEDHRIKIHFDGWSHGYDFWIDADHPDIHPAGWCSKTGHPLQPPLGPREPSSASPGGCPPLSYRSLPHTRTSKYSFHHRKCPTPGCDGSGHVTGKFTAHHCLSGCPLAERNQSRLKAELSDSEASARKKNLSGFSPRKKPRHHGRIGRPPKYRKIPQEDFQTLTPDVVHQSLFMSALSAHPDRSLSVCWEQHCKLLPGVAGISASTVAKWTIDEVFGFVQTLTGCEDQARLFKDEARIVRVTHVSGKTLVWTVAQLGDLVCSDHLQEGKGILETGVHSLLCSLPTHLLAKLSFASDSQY
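First, the protein-peptide complex forms for 30 min at room temperature (L3MBTL1 50 nM, biotinylated H3K9me1 peptide 75 nM). Next, compounds are pin-transferred and incubated 30 min. Finally, AlphaScreen beads are added and read after 30 min.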
GALK confirm: galactokinase (human) inhibition, confirmation | shares compounds with Pol eta inh-1 | purified GALK, Kinase-Glo ATP depletion luminescence | Potency, µM (series often up to 115 µM), for inactives: top-dose activity, negative = inhibition, most hits filed as inhibitors | actives 70% (n = 150)
GALK redox cs: redox cycling activity in phenol red-HRP assay; shares compounds with Pol eta inh-1; Phenol red-HRP H2O2 redox cycling, absorbance 600 nm; Potency, µM (series often up to 115 µM), inactives show at the top dose activity change, negative = H2O2 signal, most hits filed as inhibitors; actives 40% (n = 150)
HEK293 tox: HEK-293 cytotoxicity, GALK inhibitor secondary; Potency, µM (doses to about 46.1 µM), without a hit: top-dose activity change, negative = cytotoxicity, actives largely listed as inhibitors; actives 10% (n = 170); AID 2547; HEK-293 viability, ATP luminescence (CellTiter-Glo), 24/48 h; shares compounds with Pol eta inh-1; further: potency means the concentration at half of the fitted maximal effect; on the % scale 0 is the no-effect control and ±100 the full control effect
Pol kappa inh-2: confirmation of human DNA polymerase kappa inhibitors; AID 720501; actives 76% (n = 920); purified Pol-kappa, fluorescent strand-displacement substrate; Potency, µM, hits mostly inhibitors; shares compounds with Pol eta inh-1; further: potency means the concentration at half of the fitted maximal effect
Pol eta inh-2: confirmation of human DNA polymerase eta inhibitors. shares compounds with Pol eta inh-1. Pol eta primer extension, TAMRA/BHQ fluorescence, 10 min. Potency, µM, actives largely listed as inhibitors. actives 64% (n = 2,600). AID 720502; further: potency means the concentration at half of the fitted maximal effect
* marks the source's active call; other numbers are inactive results; ? = inconclusive; . = no result given; [ ] = remark or other dose. Compounds with a hit are over-represented: about 2.5% of the library has one in this group of screens. The call rests on the fitted dose curve; in most records, active means well fitted curve in the direction sought with a large enough effect; inconclusive means small, poorly fitted or top-dose-only effect, or another doubt; inactive means no such curve, though single readings can be large; an effect the other way counts as inactive or inconclusive.

SMILES	WRN helicase inh	Pol iota inh	Pol kappa inh-1	POLB inh	Pol eta inh-1	L3MBTL1 inh	Pol kappa inh-2	Pol eta inh-2	others
COc1cccc(NS(=O)(=O)c2ccc3[nH]cc(C(=O)N(C)C4CCCCC4)c(=O)c3c2)c1	.	?	-6.2%[60.1 µM]	-12.5%	56.2µM*	.	?	?
O=C(O)c1ccc(N/N=C/c2cc3ccccc3nc2Cl)cc1	-10.3%[11.6 µM]	10.2%	-24.5%	-28.2%	44.7µM*	.	.	?
CC(C)CC(NC(=O)/C(=C/c1ccco1)NC(=O)c1ccc(Br)o1)C(=O)O (stereo not given)	-7.2%[11.6 µM]	?	70.8µM*	0.1%	22.4µM*	.	?	.
CC(C)C[C@@H](CO)N1CCN(Cc2ccc([N+](=O)[O-])cc2)CCC1=O	-6.8%	28.8%	7.3%	68.8%	-13.6%	8.4%	.	.
COc1ccccc1NC(=O)Nc1ccc(Cl)c(S(=O)(=O)Nc2ccccc2OC)c1	-8.8%	144.6%	-12.7%	1.7%	-8.7%	0.1%	.	.
C[C@@H]1Cc2c(O)c(O)cc(O)c2C(=O)O1	-20.9%	?	79.4µM*	2.82µM*	22.4µM*	.	.	67.5*
CNc1c([N+](=O)[O-])cnn1-c1cccc(Cl)n1	-4.0%	59.8%	-4.7%	9.3%	1.1%	17.8%	.	.
COc1ccc(Nc2c3c(nc4ccc(NC(=O)/C=C/c5cccc(OC)c5OC)cc24)CCCC3)cc1OC	.	?	12.6µM*	?	-7.5%	.	3.36*	.
Cc1cccc(N2CN=c3s/c(=C\c4ccccn4)c(=O)n3C2)c1	-16.9%	155.5%	-3.0%	?	-13.9%	-5.8%	.	.
Clc1ccc(OCCCNCc2ccccc2)c2ccccc12	20.4%	37.6%	5.0%	2.3%	-17.6%	-2.4%	.	.
C/C(N)=C(/C#N)C(=O)COC(=O)C1Cc2ccccc2CN1S(C)(=O)=O (stereo not given)	-32.4%	22.4µM*	?	39.8µM*	20µM*	-27.3%	.	67.5*
Cc1ccccc1NC1=C/C(=N\S(=O)(=O)c2ccc(C(=O)O)cc2)c2ccccc2C1=O	-34.3%[57.1 µM]	0.891µM*	-10.9%	35.5µM*	5.01µM*	.	.	.	GALK confirm=8.41µM*;GALK redox cs=5.3µM*;HEK293 tox=25µM*
CC(=O)Nc1cc2c(cc1[N+](=O)[O-])-c1ccc(F)cc1C2	-1.8%	11.1%	-2.3%	.	-3.8%	.	.	.
Cc1ccc(C)c(C(=O)Cn2ncc(Cl)c(Cl)c2=O)c1	-8.0%	-6.2%	-16.7%	4.5%	-11.2%	.	.	.
CCOc1cc(-c2ccc3c(c2)OCO3)cc(=[O+]CC)c2c(C)oc(C)c12	.	50.1µM*	50.1µM*	.	.	.	?	47.8*
Cc1ccc(NC2=C/C(=N/S(=O)(=O)c3cccs3)c3ccccc3C2=O)cc1C	-4.7%	13.8%	-19.1%	46.8%	-9.3%	-10.5%	.	.
Cn1c2ccccc2c2cc(/C=N/NC(=O)c3cc(O)cc(O)c3)ccc21	?	28.2µM*	?	89.1µM*	22.4µM*	.	47.4*	53.6*
CC(C)Oc1cccc(C(=O)C2CCCN(C(=O)c3cc(C(F)(F)F)[nH]n3)C2)c1 (stereo not given)	9.3%	16.1%	9.1%	-6.1%	-18.3%	.	.	.
O=C(Nc1nnc(-c2ccccc2F)s1)C1CCCO1 (stereo not given)	-23.6%[57.1 µM]	50.1µM*	?	31.6µM*	14.1µM*	-20.1%	.	?
Cc1cc(C)c(NC(=O)C(C)n2c(=O)c(C(F)(F)F)nc3ccccc32)c(C)c1 (stereo not given)	.	7.5%	20.9%	19.6%	-11.9%	.	.	.
NS(=O)(=O)c1ccc(NC(=S)NNC(=O)c2ccc(Br)o2)cc1	1.8%	18.5%	-3.1%	96.5%	-14.8%	.	.	.	GALK confirm=?;GALK redox cs=-1.7%;HEK293 tox=19.4%
NS(=O)(=O)c1ccc(CCNC(=O)Cn2c(=O)c3cccn3c3cccnc32)cc1	-0.3%	-23.8%	-7.5%	-0.5%	8.2%	.	.	.
COc1ccc(C2=CC3=C(Br)C(=O)C(C)(OC(=O)c4cccs4)C(=O)C3=CO2)cc1 (stereo not given)	?	?	?	.	39.8µM*	.	.	?
O=C(CSc1nnc(C2CC2)n1-c1ccccc1)NC1CCS(=O)(=O)C1 (stereo not given)	3.7%	-4.6%	-6.3%	.	1.5%	1.3%	.	.
CCOc1ccc(Nc2nc(Cc3nnc(SCC(=O)O)o3)cs2)cc1	-27.8%[57.1 µM]	?	?	79.4µM*	50.1µM*	?	.	?
SMILES	WRN helicase inh	Pol iota inh	Pol kappa inh-1	POLB inh	Pol eta inh-1	L3MBTL1 inh	Pol kappa inh-2	Pol eta inh-2	others
CN(C)S(=O)(=O)N(Cc1ccc(Br)cc1)c1ccccc1	-6.0%	-12.5%[58.9 µM]	-6.3%	4.1%	-21.5%	33.6%	.	.
COc1ccc([C@@H]2CC=C(C(=O)O)[C@H](c3ccc(C)cc3)N2S(=O)(=O)c2ccc(C)cc2)cc1OC	-4.1%	10.4%	-7.2%	.	-15.8%	4.6%	.	.
Cc1[nH]c2ccccc2c1C(=O)COC(=O)c1c(-c2ccccc2Cl)noc1C	-28.8%[57.1 µM]	-0.9%	-21.1%	-10.0%	-16.5%	-8.9%	.	.
CCN(CC)CCNS(=O)(=O)c1ccc2[nH]cc(C(=O)O)c(=O)c2c1	-12.0%[11.6 µM]	?	?	17.8µM*	22.4µM*	?	.	26.9*
Nc1c(C=C2C=CC(=O)C=C2)c(=O)nc2sc(CC(=O)N3CCCCC3)nn12	-8.5%	?	-23.9%	-19.5%	39.8µM*	.	.	75.7*
CCc1cccc(C)c1NC(=O)CCN1C(=O)NC(C)(C)C1=O	-8.8%	-10.7%	-17.1%	.	-7.8%	1.2%	.	.
O=C(Nc1ccc2[nH]c(=O)[nH]c2c1)c1ccc([N+](=O)[O-])o1	-8.2%[11.6 µM]	?	-13.2%	.	56.2µM*	-21.0%	?	?
